High-throughput results: PubChem BioAssay, Broad Institute
Hits are enriched below; roughly 3.4% of the tested compounds scored in any of these assays.
esBAF inh: blocks esBAF chromatin remodeling in mouse ES cells | AID 602393 | actives 2% (n = 350,000) | reporter increase, % at 12.5 µM | Bmi1-luciferase knock-in reporter, 24 h; 100% = twice the neutral-well signal; in the data active means activation above about 40%; inconclusive means no clear call, values can overlap the other calls;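 further: a rise in the Bmi1 reporter signal indicates esBAF inhibition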
MITF TRPM1 HTS: MITF TRPM1 promoter activation in melanoma cells; SK-MEL-5 TRPM1-promoter luciferase, 24 h; % of positive control, neutral wells = 0; activation, % at 12.5 µM; actives 0.75% (n = 300,000);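 active means mean activation of at least 80% with every replicate also reaching 80%; inconclusive means mean reaches 80% but some replicate falls short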
HIV Env fusion: HIV envelope-mediated fusion inhibition; HeLa-JRFL Env/CEM21 cell fusion, luciferase; inhibition, % at 12.3 µM; actives 1.1% (n = 360,000); AID 651610;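 active means mean replicate inhibition score of at least 50 and every replicate individually at or above 50; inconclusive means only one of the two criteria met; inactive means mean below 50 and not all replicates reaching 50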
miR-122 sensor: inhibitors of miR-122 in Huh7 cells; activation (reporter increase), % at 12.5 µM; AID 602342; Huh7 miR-122 Renilla luciferase sensor, 48 h; neutral wells = 0, positive control = 100; actives 0.3% (n = 340,000);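 active means mean replicate activation score at least 90 and every replicate individually at or above 90; inconclusive means only one of the two criteria met; inactive means neither criterion met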;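 further: higher luciferase means less miR-122 activity so hits act as miR-122 inhibitors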
Wnt act: activators of Wnt/beta-catenin signaling; activation, % at 9.35 µM; Wnt/beta-catenin reporter cell assay, activator, plate reader; AID 743398; actives 1.2% (n = 300,000); in the data active means activation above about 30%, passing the limit was not always enough; inconclusive means no clear call, values can overlap the other calls
Of the large screens only hits and unclear results are named; the others gave an inactive call; [ ] = dose if it differs, or a comment.

O=C(NCc1ccccc1)[C@@H]1[C@@H](CO)[C@@H]2Cn3c(ccc(-c4cccc(F)c4)c3=O)[C@H]1N2	none (no result: MITF TRPM1 HTS, miR-122 sensor, Wnt act)
C[C@@H]1CCCCO[C@H](CN(C)Cc2ccc(C(=O)O)cc2)[C@H](C)CN([C@H](C)CO)C(=O)c2cc(NC(=O)CCC(F)(F)F)ccc2O1	none (no result: MITF TRPM1 HTS, Wnt act)
COc1ccc(NS(=O)(=O)c2cn(C)c(=O)n(C)c2=O)cc1	Wnt act 42
FC(F)(F)c1cc(CCN2CCNC[C@@H]2CC2CCCCC2)cc(C(F)(F)F)c1	HIV Env fusion 85
C#CCn1c(S(=O)(=O)Cc2ccc(OC)cc2)nc(-c2ccccc2)c1-c1ccccc1	HIV Env fusion 82 (no result: Wnt act)
C[C@H]1CCCCO[C@H](CN(C)C(=O)Nc2ccc3c(c2)OCO3)[C@@H](C)CN([C@@H](C)CO)C(=O)c2cc(NC(=O)Nc3ccc(F)cc3)ccc2O1	none (no result: MITF TRPM1 HTS, Wnt act)
Oc1cccc2ccc(Nc3ccccn3)nc12	HIV Env fusion 60 (no result: MITF TRPM1 HTS, Wnt act)
c1ccc2[nH]c(SCC3CCCCO3)nc2c1 (configuration not stated)	MITF TRPM1 HTS 87, Wnt act 40 (no result: esBAF inh, miR-122 sensor)
COc1ccc(-c2nnc(NC(=O)C(C)C)s2)c(OC)c1	esBAF inh 42, Wnt act 34 (no result: HIV Env fusion)
CC(SCc1ccccc1)C(=O)Nc1ccccc1 (configuration not stated)	Wnt act 37.1
COc1cc(-c2noc(-c3cccc(Cl)c3)n2)cc(OC)c1OC	none (no result: MITF TRPM1 HTS)
CCNC(=O)C[C@@H]1CC[C@H]2[C@@H](COc3ccc(NC(=O)c4cccc(OC)c4)cc3C(=O)N2C)O1	none (no result: MITF TRPM1 HTS, Wnt act)
O=C1CCCS(=O)(=O)c2ccccc21	miR-122 sensor 172
CCC(=O)Nc1ccc2c(c1)C(=O)N(C)C[C@@H](OC)[C@@H](C)CN(CCc1ccccc1)[C@@H](C)CO2	none (no result: MITF TRPM1 HTS, Wnt act)
C[C@@H]1CN([C@@H](C)CO)C(=O)c2cccc(NC(=O)c3ccc(-c4nccs4)cc3)c2O[C@@H]1CN(C)Cc1ccc(C(=O)Nc2ccccc2N)cc1	miR-122 sensor 213[16.7 µM] (no result: MITF TRPM1 HTS, Wnt act)
CCOC(=O)c1c(CN2CCCCC2)n(C)c2cc(Br)c(O)c(CN(C)C)c12	none (no result: HIV Env fusion, Wnt act)
C[C@@H]1CCCCO[C@@H](CN(C)S(=O)(=O)c2ccc(F)cc2)[C@H](C)CN([C@H](C)CO)C(=O)c2cc(NC(=O)Nc3ccc(C(F)(F)F)cc3)ccc2O1	HIV Env fusion 67.7[16.7 µM] (no result: MITF TRPM1 HTS, Wnt act)
CC(=O)C(C)Oc1ccc2c3c(c(=O)oc2c1)CCCCC3 (configuration not stated)	esBAF inh 66, MITF TRPM1 HTS inconclusive (no result: Wnt act)
C[C@@H]1CN([C@H](C)CO)C(=O)Cc2cc(NS(=O)(=O)c3ccccc3)ccc2O[C@H]1CN(C)C	none (no result: MITF TRPM1 HTS, HIV Env fusion, Wnt act)
O=S(=O)(c1ccccc1)c1nc(-c2ccco2)oc1NCCN1CCOCC1	none (no result: HIV Env fusion)
COc1ccc2nc(NC(=O)c3cccs3)sc2c1	esBAF inh inconclusive, Wnt act 48 (no result: MITF TRPM1 HTS)
O=S(=O)(Nc1cccc(F)c1)c1cccc2nsnc12	none
COc1ccc(S(=O)(=O)Nc2ccc3c(c2)C(=O)N([C@H](C)CO)C[C@H](C)[C@H](CN(C)Cc2ccccc2)OCCCC[C@@H](C)O3)cc1	none (no result: MITF TRPM1 HTS, Wnt act)
C[C@@H]1CN([C@H](C)CO)C(=O)c2cc(-c3ccc(F)cc3)cnc2O[C@@H]1CN(C)C(=O)Nc1ccc(F)cc1	none (no result: MITF TRPM1 HTS, Wnt act)
Cc1cccc(C(=O)c2c(N)sc3c2CCCC3)c1	Wnt act 37 (no result: esBAF inh)
COc1ccc(S(=O)(=O)N(C)C[C@H]2Oc3ccc(NS(C)(=O)=O)cc3CC(=O)N([C@@H](C)CO)C[C@@H]2C)cc1	none (no result: MITF TRPM1 HTS, Wnt act)
CCC(=O)Nc1ccc2c(c1)OC[C@@H](C)N(C(=O)Cc1ccccn1)C[C@@H](C)[C@H](OC)CN(C)C2=O	none (no result: MITF TRPM1 HTS, HIV Env fusion, Wnt act)
Cn1nnc(NC(=O)c2ccc(C(C)(C)C)cc2)n1	esBAF inh 46 (no result: MITF TRPM1 HTS, Wnt act)
CCS(=O)(=O)NCC[C@@H]1CC[C@@H](NC(=O)C2CC2)[C@@H](CO)O1	none (no result: esBAF inh, MITF TRPM1 HTS, miR-122 sensor, Wnt act)
c1ccc2c(COn3nnc4ccccc43)cccc2c1	esBAF inh 55.8 (no result: Wnt act)
N#Cc1ccccc1NC(=O)CSc1nccn1CCc1ccccc1	esBAF inh 56 (no result: Wnt act)
Cc1ccc2oc(-c3cccc(NC(=O)C4CCCO4)c3)nc2c1 (configuration not stated)	esBAF inh 79 (no result: HIV Env fusion, Wnt act)
Cc1ccc(-c2nnc(-c3ccc(Br)cc3)o2)o1	esBAF inh 64 (no result: MITF TRPM1 HTS)
CC(C)C#Cc1ccc([C@@H]2[C@H](CO)N3C(=O)CN(C(=O)NC4CCCCC4)C[C@@H]23)cc1	none (no result: esBAF inh, MITF TRPM1 HTS, miR-122 sensor, Wnt act)
COC(=O)C1CCN(C(=O)c2ccc3nc(-c4cccc(OC)c4)oc3c2)CC1	Wnt act 32 (no result: esBAF inh, miR-122 sensor)
Cc1nn(Cc2c(F)c(F)c(F)c(F)c2F)c(C)c1NC(=O)c1ccc(COc2ccccc2Cl)cc1	none (no result: Wnt act)
COc1ccc(CN2C[C@H](O)COC[C@H]3O[C@H](CC(=O)NCc4ccccc4Cl)CC[C@@H]32)cc1	none (no result: MITF TRPM1 HTS, Wnt act)
